# Source: PubChem (National Center for Advancing Translational Sciences (NCATS))
# Sampled rows, rich in hits. Any-hit rate of the full collection: about 2.2%.
# Mito fusion yeast: blocks mitochondrial division or promotes mitochondrial fusion; S. cerevisiae fusion-defective mutant growth rescue, CellTiterGlo 48 h; Potency, µM (series often up to 46.1 µM), usual class: activators; actives 0.23% (n = 320,000); note: nearly all actives have a fitted effect of over 45% in size
#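 Yeast fusion mutant, YPEG (non-fermentable carbon), compound, 48 h at 37C non-permissive; CellTiterGlo added, 10 min RT, luminescence read. Rescued growth = division inhibition.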
# Abeta yeast res: A-beta toxicity reversal in yeast. yeast expressing A-beta42, growth rescue, OD600, 48 h; response scale: 0% DMSO, 100% iron-clioquinol control. Potency, µM (titrated, usually from 46.1 µM), actives largely listed as activators. actives 0.063% (n = 410,000). AID 1347071; note: nearly all actives have a fitted effect of over 55% in size
#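 Yeast A-beta toxicity model in growth medium with pinned compounds, 48 h at 30 C; growth read as absorbance at 600 nm. Normalized to FeCl3/clioquinol equimolar mix (positive) and DMSO (negative).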
# FUS suppressor: rescues growth of FUS-expressing yeast. S. cerevisiae FUS-expressing, growth rescue, OD600, 24 h. Potency, µM (top dose mostly 76.6 µM), hits mostly activators. actives 0.24% (n = 390,000); note: nearly all actives have a fitted effect of over 55% in size
#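 Quantitative HTS measuring growth restoration of FUS-toxic yeast. Galactose-induced cells (OD 0.005) were exposed 24hr at 30C to compounds at several concentrations, then absorbance at 600 nm was recorded.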
# aSyn yeast inh: rescues yeast growth from alpha-synuclein toxicity | Yeast expressing alpha-synuclein, growth rescue, BacTiter-Glo, 24 h | Potency, µM (top dose mostly 46.1 µM), usual class: activators | actives 0.14% (n = 370,000); note: nearly all actives have a fitted effect of over 65% in size
#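 Galactose-induced alpha-syn yeast (OD600=0.02, raffinose-pregrown) + pinned cpd, 24 hr, 30 deg C; growth by BacTiter-Glo luminescence. Growth restoration scores as activation.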
# TDP-43 yeast inh: inhibitors of TDP-43 toxicity in yeast | Potency, µM (highest dose often 46.1 µM), hits mostly activators | actives 1.8% (n = 410,000) | TDP-43 expressing yeast growth rescue, BacTiter-Glo, 24 h | AID 652104; note: nearly all actives have a fitted effect of over 50% in size
#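 In this qHTS, compounds that restore growth of yeast expressing TDP-43 appear as activators. Cells (OD600=0.02, galactose medium, raffinose-pregrown) are incubated with compound 24 hr at 30 deg C and growth is quantified by BacTiter-Glo.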
# Hits are given with their value; - = inactive; ? = inconclusive; . = not tested or not shown. Calls come from the whole dose curve; as a rule, active = well fitted curve in the direction sought with a large enough effect; inconclusive = small, poorly fitted or top-dose-only effect, or another doubt; inactive = no such curve, though single readings can be large; an effect the other way counts as inactive or inconclusive.
SMILES,Mito fusion yeast,Abeta yeast res,FUS suppressor,aSyn yeast inh,TDP-43 yeast inh
Cc1ccc2nc(NC(=O)c3cc(=O)c4cc(Cl)ccc4o3)sc2c1,.,-,-,.,?
COc1ccc(-c2csc3ncnc(N4CCN(c5ccc(OC)cc5)CC4)c23)cc1,-,-,-,-,11.2µM
Cc1cc(NC(=O)/C=C\C(=O)O)c([N+](=O)[O-])cc1C,-,-,-,-,22µM
Cc1ccc(C(=O)Nc2nnc(-c3ccncc3)o2)cc1,-,-,-,-,-
CC(C)(C)C1CCc2sc(C(=O)NNC(=O)CCl)cc2C1 (configuration not stated),-,-,-,-,13µM
Cc1ccc(C)c(C(=O)CSc2nnnn2-c2cccnc2)c1,-,-,-,-,11µM
CC(=O)Nn1cnc2c(c1=O)C1(CCCC1)Cc1ccccc1-2,-,-,-,-,-
O=C(C(=O)N1CCC(c2ccccc2)CC1)c1ccc(F)c(F)c1,.,-,-,-,22.4µM
CCN(c1ccccc1)c1nnc(NC(=O)Nc2ccc(Br)cc2)s1,.,-,-,.,-
CCCCn1c(N)c(N(CCOC)C(=O)c2ccc(Cl)c(S(=O)(=O)N3CCCCC3)c2)c(=O)[nH]c1=O,-,-,-,-,-
Cc1ccc(-n2cc(C(=O)c3cc(Cl)ccc3O)cc(C#N)c2=O)cc1,-,-,.,-,14µM
Fc1ccc(N2CCN(c3ncnc4onc(-c5ccc(Cl)cc5)c34)CC2)cc1,.,-,-,.,18µM
CCOC(=O)c1c(C)[nH]c(CCC(=O)Nc2ccc(N(CC)CC)cc2C)c1C,.,-,-,.,-
COC(=O)C1=C(C(=O)OC)C(c2cc(Cl)ccc2O)c2sc(=O)[nH]c2S1 (configuration not stated),-,-,-,14.1µM,-
O=C(CS(=O)(=O)c1cccc2nsnc12)N1CCN(c2ccccc2F)CC1,.,-,-,.,-
CCOC(=O)c1ccc(NC(=O)CSc2c(C(C)C)cnc3c2c(=O)n(C)c(=O)n3C)cc1,.,-,-,.,-
COc1cc(OC)c(NS(=O)(=O)c2ccc3c(c2)NC(=O)CO3)cc1Cl,-,-,-,-,-
COC1=Cc2c(ccc3ccc(=O)oc23)OC1(C)C,-,-,-,.,13µM
CC(C)(C)OC(=O)COc1cc(OCC(=O)OC(C)(C)C)c2c(=O)cc(-c3ccccc3)oc2c1,-,-,31.6µM,-,-
c1ccc(CCc2nc3ccccc3[nH]2)cc1,-,-,-,-,-
CS(=O)(=O)c1ccccc1COC(=O)Nc1ccc(Cl)cc1,-,-,-,-,13µM
COc1ccc(C(=O)CCC(=O)O)cc1,-,-,-,-,-
COc1cc(OC)c2c(=O)cc(-c3ccccc3)oc2c1,-,-,-,-,35.5µM
Cc1ccc(N(CC(C)C)S(=O)(=O)c2nnc(NC(=O)c3cccs3)s2)cc1,.,-,-,.,-
Clc1ccccc1-c1ccc(/C=N/n2cnnc2)o1,-,-,-,-,11µM
SMILES,Mito fusion yeast,Abeta yeast res,FUS suppressor,aSyn yeast inh,TDP-43 yeast inh
O=C1c2ccccc2N2C(=O)c3ccccc3C2N1O (configuration not stated),-,-,-,-,-
N/C(=N\OC(=O)c1ccc2c(c1)OCO2)c1cccc(Br)c1,-,-,-,-,6.3µM
O=C1C=C(c2ccc3c(c2)OCCO3)C[C@@H](c2ccc(F)cc2)C1,?,?,-,-,22.4µM
Cc1ccc(-n2c(SCc3nc(-c4ccc(Cl)cc4)no3)nnc2-c2ccncc2)cc1,.,-,?,.,35.5µM
Cc1ccc(CNC(=O)Cn2nc(N3CCN(c4ccccc4)CC3)ccc2=O)cc1,.,-,-,.,-
CC(=O)Nc1ccc(-c2ccnc3c2CC(C(=O)Nc2ccc(C(C)C)cc2)O3)cc1 (configuration not stated),.,-,?,-,-
O=C(Cn1cc(SCc2ccc(Br)cc2)c2ccccc21)N1CCCCC1,.,-,-,.,-
CCOC(=O)C1=C(Nc2ccc(Cl)cc2)OCC1=O,-,-,-,-,11µM
Brc1ccccc1-c1nc2c3ccccc3ncn2n1,-,-,-,-,14µM
Cn1cc(S(=O)(=O)N2CCCCC2)cc1C(=O)NCc1ccc(Cl)cc1,.,-,-,-,-
Cc1ccc(NC(=O)c2cc(C)n(-c3ccccc3)c2C)cc1,-,-,-,-,25.1µM
COc1cc2c(cc1NC(=O)CSc1nnc(-c3cnccn3)n1-c1ccc(C)cc1)oc1ccccc12,.,.,18µM,.,.
Clc1ccccc1OCCCn1ccnc1,-,-,-,-,-
Cc1cccc(OCCCC(=O)NNC(=O)c2ccncc2)c1,-,-,-,-,-
O=C(CSc1ccc(-c2ccccn2)nn1)NCc1ccc(F)cc1,-,-,?,-,16µM
CC(C)=CC(=O)Nc1ccc(OCc2ccccc2)cc1,-,-,-,-,13µM
O=C(CCS(=O)(=O)c1nc(-c2cccs2)cc(C(F)(F)F)n1)Nc1cc(Br)ccc1O,.,-,-,?,17.8µM
COc1cc(OC)c(NC(=O)Cn2cnc3sc(C)c(S(=O)(=O)N4CCOCC4)c3c2=O)cc1Cl,-,-,-,-,-
COc1cc(/C=C/C(=O)c2ccc(F)cc2)cc(OC)c1OC,-,-,-,-,14µM
COC(=O)c1sc(S(=O)(=O)Nc2ccc(C)cc2)c(C(=O)OC)c1C,-,-,-,-,20µM
CCOc1ccc(C2C=C(c3ccc(C)cc3)Nc3nnnn32)cc1 (configuration not stated),-,-,?,-,22µM
O=C(CCCc1nc(-c2ccc(Cl)cc2)no1)Nc1cccnc1,-,-,-,?,16µM
COc1ccc(-c2csc3ncnc(N4CCN(c5ccccc5O)CC4)c23)cc1,-,-,-,?,17.8µM
CC(=O)OCc1c(-c2ccccc2)c2cc([N+](=O)[O-])ccc2n1C,-,-,-,-,-
CCCN1C(=O)/C(=C/c2ccc3c(c2)OCO3)NC1=S,-,?,-,-,14µM
SMILES,Mito fusion yeast,Abeta yeast res,FUS suppressor,aSyn yeast inh,TDP-43 yeast inh
Cc1ccc(-n2ncc3c(NC4CCCCCC4)ncnc32)cc1Cl,.,-,-,.,?
O=C1C=C(c2ccc(OC(F)(F)F)cc2)C[C@@H](c2ccc(F)cc2)C1,-,?,-,-,14.1µM
CCc1ccc(C2c3c(oc4ccc(F)cc4c3=O)C(=O)N2c2nc(C)c(C(=O)OC)s2)cc1 (configuration not stated),.,-,-,.,-
CCn1c2ccccc2c2cc(/C(C)=N/O)ccc21,-,-,.,?,35.5µM
CCn1cc(C(=O)NCCCOC(C)C)c(=O)c2cc(S(=O)(=O)N(C)C3CCCCC3)ccc21,.,-,?,.,-
CCN(CCC#N)c1ccc(/C=C/c2ccnc3ccccc23)cc1,.,.,.,-,.
CCCCCN(C(=O)CCC(=O)OC(C)C(=O)NCc1ccccc1)c1c(N)n(CCCC)c(=O)[nH]c1=O (configuration not stated),-,-,-,-,-
O=C(Nc1nc(-c2ccccc2)cs1)C1c2ccccc2Oc2ccccc21,-,-,-,-,-
COc1cc(/C=C/C(=O)c2ccc(C)cc2)ccc1OCC#N,-,-,.,-,20µM
